Among the data in the OligoGym collection are sensor-assay potency score (higher = more potent) values, retold here.
Further: reference of the scale not given here.

In the first assay the target is ZNF708. As to the kind of experiment: pooled miR-30 sensor sort-seq; sequence = guide strand. The conditions noted are these: shRNA.
As to TTATCTTATGATTCGTAAGGTT, the sensor-assay potency score (higher = more potent) is -0.564.

Regarding TTATCTTATGTCTCTTTGCATT, the sensor-assay potency score (higher = more potent) is -1.42.

TTGAAAATACACTAAAAGCTTT registered a sensor-assay potency score (higher = more potent) of -0.61.

Sequence TTTTCTAGTAAGAATTATCTTA returned a sensor-assay potency score (higher = more potent) of -0.389.

As for TTTCTTGTGATTAGTAAGGTTT, the sensor-assay potency score (higher = more potent) was -0.453.

Another assay has as its target ZNF718. The description is as above. The conditions noted are these: shRNA.
Regarding ATTTGTAGTATTTTTGTGCAGA, the sensor-assay potency score (higher = more potent) is -0.171.

For the sequence ATATCTTATCTTATCTTTGTTT, the sensor-assay potency score (higher = more potent) was -0.436.

TTTATCTACAGTGTGAATTTTC registered a sensor-assay potency score (higher = more potent) of -0.972.

TTATGTTTAGCAAAGTCTGAGG gave a sensor-assay potency score (higher = more potent) of -0.614.

TTTTGTGTTGAGTTAGGCGTGA yielded a sensor-assay potency score (higher = more potent) of 0.0879.

Take TAATTCTATTATAACCACCTTT: the sensor-assay potency score (higher = more potent) was -0.203.

In turn, TCTATTATAACCACCTTTCTGC came in with a sensor-assay potency score (higher = more potent) of -0.0639.

Consider TTAAATTCTCATGTCCACGTTT, for which the sensor-assay potency score (higher = more potent) was -0.266.

TTATGTGTCGTAAGAGTTGTGG displayed a sensor-assay potency score (higher = more potent) of 0.343.

TATCTTATCTTATCTTTGTTTG registered a sensor-assay potency score (higher = more potent) of -1.2.

The target of a further assay is ZNF77. The description is as above. Particulars: shRNA.
TTCGGTAGGGTAACTCTTGTGC showed a sensor-assay potency score (higher = more potent) of 0.248.

Turning to TTACGGTTGAACACTCTCCCAG, the sensor-assay potency score (higher = more potent) was -0.487.

As to TAATACATAAAGGTCTTCCCAC, the sensor-assay potency score (higher = more potent) was -0.234.

Regarding TAGACCAGGAATCACTTCCTGT, the sensor-assay potency score (higher = more potent) was -0.274.

In turn, TTCCACATTTCTGACATTCATA returned a sensor-assay potency score (higher = more potent) of -1.1.

As to TACAATTTCTTCATCATTGGAT, the sensor-assay potency score (higher = more potent) amounted to 0.581.

TAAAGTAAGTGGGACATCCGAA: the sensor-assay potency score (higher = more potent) was -0.639.

On to TAAATGTAACAATCCAAGGAGG, for which the sensor-assay potency score (higher = more potent) is -0.849.

TATGTCACAGATGCTGTCCTTG displayed a sensor-assay potency score (higher = more potent) of -0.213.

TAACATAAATGTAACAATCCAA returned a sensor-assay potency score (higher = more potent) of -0.347.

TTAGGTACAAAATAAGTGCTAT returned a sensor-assay potency score (higher = more potent) of 0.0583.

In turn, TTTTCTCCAAAAATAGACCAGG came in with a sensor-assay potency score (higher = more potent) of -0.35.

The target in a further assay is ZNF829. The assay is described as above. Particulars: shRNA.
In the case of TTCTACATTCTTCACATTCATA, the sensor-assay potency score (higher = more potent) was -1.09.

In turn, TTCATCTGTATGGATTCTCTGA came in with a sensor-assay potency score (higher = more potent) of 0.0212.

Regarding TTGAGCAATACTTAAAGGCTTT, the sensor-assay potency score (higher = more potent) is -0.25.

Take TTCTTCACATTCATAGAGCTTC: the sensor-assay potency score (higher = more potent) was -0.0675.

Regarding TAATATTTTGGTCTCACACATT, the sensor-assay potency score (higher = more potent) was -1.12.

In the case of TGAACTACAACTAAAAGCCTTG, the sensor-assay potency score (higher = more potent) was -0.242.

TTGAATAAGTTCTGAGCTCTGA had a sensor-assay potency score (higher = more potent) of 0.585.

In turn, TTTACCAGTGTGAATCCTCTGA gave a sensor-assay potency score (higher = more potent) of 0.327.

Regarding TTCTCCAACATCACTTCTTTGT, the sensor-assay potency score (higher = more potent) was -0.439.

TACTTGACTGAAATGTCTCTTC had a sensor-assay potency score (higher = more potent) of 0.284.

On to TTGTAGAAGTTCATCATGCATT, for which the sensor-assay potency score (higher = more potent) is -0.541.

TTGACTGAAATGTCTCTTCTTT: the sensor-assay potency score (higher = more potent) was 0.505.
